Source: PubChem BioAssay
This is a sample that favours compounds with a hit; in the whole collection about 5.7% have one here.
GRIN3A LBD mod: NR3A (human) ligand-binding domain modulation | NR3A LBD differential scanning fluorimetry, Tm shift; 0% = protein alone, 100% = glycine-bound protein | Tm shift relative to glycine control, % at 25 µM | hit rate 2.5% among 340,000 | AID 1259313;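 active = melting temperature shift of at least 10% of the positive control shift, at one fixed dose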
Myeloid diff 2: compounds promoting myeloid differentiation. ER-HoxA9 myeloid progenitors, lysozyme-GFP differentiation, flow cytometry. AID 624256. hit rate 1% among 360,000. calls only at 10 µM;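 active = normalized GFP-positive differentiation at or above the plate's own cutoff, the solvent-only control mean plus 3 SD; inconclusive = no clear call, values can overlap the other calls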;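 also: cells exposed to compound for four days before flow analysis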
rCAG binder: molecules binding r(CAG) RNA repeats; r(CAG) RNA repeat, TO-PRO-1 dye displacement fluorescence; hit rate 1.3% among 370,000; inhibition, % at 3 µM;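 active = inhibition above the plate cutoff, the mean of all test compounds on that plate plus 3 SD, cut at about 35% in these data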;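 also: 0% = DMSO alone and 100% = 100 µM mitoxantrone as full dye displacement; higher means more dye released from RNA so lower well fluorescence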
MPTP inh: blocks calcium-induced mitochondrial swelling; isolated mouse mitochondria, Ca2+ swelling absorbance, 30 min; inhibition, % at 10 µM; hit rate 1.4% among 360,000; AID 602449;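 active = inhibition of 50% or more, scaled per plate between neutral and stimulator controls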;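 also: 0% = DMSO wells given calcium and 100% = 1 mM EGTA wells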
FAS TE block: FAS thioesterase (human) inhibition; P49327; recombinant FAS-TE, OMFH fluorogenic substrate, fluorescence endpoint; inhibition, % at 15 µM; hit rate 0.67% among 360,000; AID 602261;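 active = compounds whose normalised, plate-corrected inhibition of enzyme fluorescence in the single-dose primary screen is 50% or more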;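 also: 0% = DMSO with enzyme and 100% = substrate without enzyme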
Numbers without * were called inactive.

Screening CN1CCN(S(=O)(=O)c2ccc(NC(=O)c3ccccc3Cl)cc2)CC1 returned GRIN3A LBD mod -1, Myeloid diff 2 inactive, rCAG binder -3, MPTP inh -1 and FAS TE block -1.
For COC(=O)c1cccc(NC(=S)Nc2ccccc2Cl)c1 the results were GRIN3A LBD mod -1, Myeloid diff 2 inactive, rCAG binder 0, MPTP inh 9 and FAS TE block -2.
COc1ccc(CNC(=S)Nc2ccccc2)cc1Cl was read as GRIN3A LBD mod -4, Myeloid diff 2 inactive, rCAG binder 1, MPTP inh 1 and FAS TE block 4.
Screening COc1ccc(C(=O)NCC(=O)OCC(=O)N2N=C(c3ccc(Cl)cc3)CC2c2ccco2)cc1OC (stereo not given) returned GRIN3A LBD mod 11*, Myeloid diff 2 inactive, rCAG binder -1, MPTP inh -2 and FAS TE block 12.
Screening Cc1ccc(N2C(=O)C3ON(c4ccccc4)C(c4ccncc4)C3C2=O)cc1 (stereo not given) returned GRIN3A LBD mod 0, Myeloid diff 2 inactive, rCAG binder 12, MPTP inh 23 and FAS TE block -2.
For O=[N+]([O-])c1ccc(-c2nc(NCc3ccccc3)c3ccccc3n2)cc1 the results were GRIN3A LBD mod 50*, Myeloid diff 2 inactive, rCAG binder 5, MPTP inh 45 and FAS TE block 3.
For CC1CCC(NC(=O)CCS(=O)(=O)c2ccc3c(c2)CCN3C(=O)C2CC2)CC1 (stereo not given) the results were GRIN3A LBD mod -1, Myeloid diff 2 active, rCAG binder -7, MPTP inh 0 and FAS TE block -2.
Screening CN1C(=O)/C(=C/c2ccc(O)c([N+](=O)[O-])c2)N(C)C1=S returned GRIN3A LBD mod 1, Myeloid diff 2 inactive, rCAG binder 1, MPTP inh -1 and FAS TE block 16.
`COC1=C[C@H](C(=O)NCc2ccccn2)[C@H](C)[C@@H](c2ccccc2)CC1=O` gave rCAG binder 5.
For COC(=O)N/N=C/c1ccc([N+](=O)[O-])s1 the results were GRIN3A LBD mod -1, Myeloid diff 2 active, rCAG binder -1, MPTP inh 1 and FAS TE block -16.
`Cc1ccc(C(=O)Nc2nc(-c3ccccn3)cs2)s1` gave GRIN3A LBD mod 8, Myeloid diff 2 inactive, rCAG binder 6, MPTP inh -3 and FAS TE block 4.
For Nn1c(SCC(=O)Nc2cc(C(F)(F)F)ccc2Cl)nnc1-c1n[nH]c2c1CCC2 the results were rCAG binder 0.
`Cc1cc(NC(=O)CSc2nnc(-c3ccncc3)n2C)n(-c2ccccc2)n1` gave GRIN3A LBD mod 3, Myeloid diff 2 active, rCAG binder -3, MPTP inh 1 and FAS TE block -9.
CCCCN1CC(N2CCCC2)CS1(=O)=O (stereo not given) was read as rCAG binder 1.
For CC(C)=CC(=O)Nc1nc2ccc([N+](=O)[O-])cc2s1 the results were GRIN3A LBD mod -2, Myeloid diff 2 active, rCAG binder 11, MPTP inh 6 and FAS TE block 3.
`COc1ccc(C(=O)N(C)[C@H]2C[C@H]3c4[nH]c5c(-c6ccccc6)cccc5c4CCN3C(=O)[C@H]2[C@H](C)O)cc1` gave rCAG binder 2.
`CCN(C(=O)CSc1n[nH]c(-c2ccc(OC)cc2)n1)c1c(N)n(Cc2ccccc2)c(=O)[nH]c1=O` gave GRIN3A LBD mod -1, Myeloid diff 2 active, rCAG binder 4, MPTP inh 0 and FAS TE block -5.
Screening N/C(=N\OC(=O)c1ccc(Cl)cc1Cl)c1ccc(Cl)cc1 returned GRIN3A LBD mod 18*, Myeloid diff 2 inactive, rCAG binder 3, MPTP inh 1 and FAS TE block 3.
`O=C(NNC(=O)C1CCN(S(=O)(=O)c2ccc(Cl)cc2)CC1)c1ccc(S(=O)(=O)N2CCCCC2)cc1` gave GRIN3A LBD mod 22*, Myeloid diff 2 inactive, rCAG binder 2, MPTP inh 14 and FAS TE block -8.
COc1ccc(C(=O)CSc2nnc(-c3cccs3)o2)cc1OC was read as rCAG binder -2.
For COc1ccc(C)cc1NC(=O)C1CCCN(S(=O)(=O)c2cccc3cccnc23)C1 (stereo not given) the results were GRIN3A LBD mod -1, Myeloid diff 2 inactive, MPTP inh -1 and FAS TE block 6.
`CN1CCc2c(sc3c2C(=O)NC(c2ccc(-c4ccc(Cl)cc4)o2)N3)C1` (stereo not given) gave GRIN3A LBD mod 2, Myeloid diff 2 active, rCAG binder -5, MPTP inh 2 and FAS TE block -6.
`Cc1csc(Nc2nc(N)c(C(=O)Nc3cc(Cl)ccc3F)o2)n1` gave GRIN3A LBD mod 22*, Myeloid diff 2 inactive, rCAG binder 8, MPTP inh 1 and FAS TE block -2.
C#CCOCCOCCOCCNc1nc(N2CCN(C(=O)CCCCCCCCCCNC(=O)Cn3cc(C[C@@H](C)O)nn3)CC2)nc(N2CCN(C(=O)CCCCCCCCCCNC(=O)[C@H](CCCCN)n3cc(C[C@@H](C)CC)nn3)CC2)n1 was read as GRIN3A LBD mod 13*, Myeloid diff 2 inactive, MPTP inh -9 and FAS TE block -100.
O=C(Nc1ccc(S(=O)(=O)N2CCCCC2)cc1)c1ccccc1Cl was read as GRIN3A LBD mod -4, Myeloid diff 2 inactive, rCAG binder 0, MPTP inh 0 and FAS TE block 5.
For Nc1c(C(=O)Nc2ccccc2)sc2nc(-c3ccco3)ccc12 the results were GRIN3A LBD mod -11, Myeloid diff 2 inactive, rCAG binder 35*, MPTP inh 2 and FAS TE block 6.
For Cn1c(=O)c2c(nc(SCCCC#N)n2Cc2c(F)cccc2Cl)n(C)c1=O the results were GRIN3A LBD mod 0, Myeloid diff 2 inactive, rCAG binder 0, MPTP inh -3 and FAS TE block 0.
COc1ccc(C(=O)N=C2SC3CS(=O)(=O)CC3N2Cc2ccc(OC)c(OC)c2)cc1 (stereo not given) was read as GRIN3A LBD mod 4, Myeloid diff 2 inactive, rCAG binder 1, MPTP inh -3 and FAS TE block 8.
`Oc1ccc(Br)cc1/C=N/NC(=S)NCCc1ccccc1` gave GRIN3A LBD mod 23*, rCAG binder 31, MPTP inh 6 and FAS TE block 29.
`CC1CN(S(=O)(=O)c2cccc(C(=O)Nc3ccc(S(=O)(=O)Nc4ncccn4)cc3)c2)CC(C)O1` (stereo not given) gave GRIN3A LBD mod -2, Myeloid diff 2 inactive, rCAG binder 11, MPTP inh -1 and FAS TE block -5.
O=C(COC(=O)C1CC(=O)N(Cc2ccccc2)C1)Nc1cccc([N+](=O)[O-])c1 (stereo not given) was read as GRIN3A LBD mod -1, Myeloid diff 2 inactive, rCAG binder -1, MPTP inh -1 and FAS TE block 17.
S=c1[nH]nc(-c2n[nH]c3c2CCC3)n1N=Cc1ccc(Br)s1 was read as rCAG binder 22.
`Cc1c(CC(=O)O)c(=O)oc2c(C)c(OCc3nn[nH]n3)ccc12` gave GRIN3A LBD mod -1, Myeloid diff 2 active, rCAG binder -3, MPTP inh 1 and FAS TE block -5.
COc1ccc(C(=O)C2CCCN(Cc3ccc4nonc4c3)C2)cc1F (stereo not given) was read as GRIN3A LBD mod 0, Myeloid diff 2 inactive, rCAG binder -5, MPTP inh -1 and FAS TE block 22.
Screening CN1CCc2c1nc1ccccc1c2N (tested in a mixture with another compound) returned GRIN3A LBD mod 0, Myeloid diff 2 inactive, rCAG binder -2, MPTP inh 3 and FAS TE block -6.
